PubChem BioAssay (NCATS)
Inconclusive results are not listed. Active and inactive are the calls of the source. Unless noted, calls follow the shape of the dose curve; as a rule, active = well fitted curve in the direction sought with a large enough effect; inconclusive = small, poorly fitted or top-dose-only effect, or another doubt; inactive = no such curve, though single readings can be large; an effect the other way counts as inactive or inconclusive. Starred links: 1 amine or outer side, 2 acyl side, 3 side chain; linkers in the order of their positions; H or OH if unused. Positions of bridges follow the written chain, without caps; N, C: chain ends. Non-standard residues stand in square brackets, D forms with d. Residues, ends and D or L forms follow the SMILES beside them. Chains are numbered I, II in the order given. ξ: configuration not given here. *: point of attachment. Actinocin(9to1) = Cc1c2oc3c(C)ccc(C(=O)[*:1])c3nc-2c(C(=O)[*:2])c(N)c1=O; Octanoyl(6-Me) = CCC(C)CCCCC(=O)*; ξThr(3R) = C[C@@H](O)C(N)C(=O)O; NMeV = CN[CH](C(=O)O)C(C)C; dDab = NCC[C@@H](N)C(=O)O; Dab = NCC[C@H](N)C(=O)O; Sar = CNCC(=O)O

How the values were obtained:
[1] = qHTS profiling for inhibitors of Plasmodium falciparum (3D7) proliferation (AID 743322);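 also: infected erythrocytes exposed to compound for 72 h before lysis; 100% = DMSO vehicle wells and 0% = 0.29 µM artemisinin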; conditions: P. falciparum 3D7 proliferation; at 28.7 µM (top of the series)
Procedure, shortened: (§1)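 Erythrocytes infected with P. falciparum (0.3% parasitemia, 2.5% hematocrit) incubated with compounds 72 h at 37 C, 5% CO2. Lysis with saponin/Triton buffer containing SYBR Green I, overnight at room temperature in the dark; DNA fluorescence (485/535 nm) normalised to 0.29 uM artemisinin and DMSO.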

[2] = qHTS profiling for inhibitors of Plasmodium falciparum (DD2) proliferation (AID 743323; call rule not given here); conditions: lower = more inhibition; at 28.7 µM (top of the series)
Procedure, shortened: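 1536-well qHTS; infected RBCs 0.3% parasitemia/2.5% Hct final; cpd 72 h 37 C 5% CO2; lysis buffer + SYBR Green I, o/n RT dark; FI 485/535; norm. to 0.29 uM artemisinin and DMSO, plate-stack corrected.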

[3] = qHTS profiling for inhibitors of Plasmodium falciparum (HB3) proliferation (AID 743324); conditions: Plasmodium falciparum HB3 blood-stage proliferation; at 28.7 µM (top of the series);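 also: 100% = DMSO vehicle wells and 0% = artemisinin-treated control wells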
Procedure, shortened: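 P. falciparum HB3 grown in erythrocytes (0.3% parasitemia, 2.5% hematocrit final) with compound for 72 h at 37 C, 5% CO2. Parasite DNA detected by SYBR Green after saponin/triton lysis overnight; normalized to 0.29 uM artemisinin and DMSO.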

[4] = qHTS profiling of the MIPE4 collection as inhibitors of Plasmodium falciparum (3D7) proliferation (AID 743344; call rule not given here;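 also: scaled between DMSO vehicle wells and 0.29 µM artemisinin as full inhibition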); conditions: P. falciparum 3D7 in erythrocytes, SYBR Green DNA fluorescence, 72 h; at 28.5 µM (top of the series) unless noted
Procedure, shortened: as §1

[5] = qHTS profiling of the MIPE4 collection as inhibitors of Plasmodium falciparum (DD2) proliferation (AID 743345; call rule not given here); conditions: P. falciparum Dd2 in erythrocytes, SYBR Green DNA, 72 h; at 28.5 µM (top of the series) unless noted
Procedure, shortened: as §1

[6] = qHTS profiling of the MIPE4 collection as inhibitors of Plasmodium falciparum (DD2) proliferation (Rep 2) (AID 743346; call rule not given here); conditions: P. falciparum Dd2 in erythrocytes, SYBR Green DNA, 72 h; at 28.5 µM (top of the series) unless noted
Procedure, shortened: as §1

[7] = qHTS profiling of the MIPE4 collection as inhibitors of Plasmodium falciparum (HB3) proliferation (AID 743347; call rule not given here;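 also: plate controls were DMSO vehicle wells for no effect and artemisinin wells for full effect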); conditions: P. falciparum HB3 in erythrocytes, SYBR Green DNA, 72 h; at 28.5 µM (top of the series) unless noted
Procedure, shortened: as §1

[8] = High-throughput drug toxicity screening in the BPDCN cell line Gen2.2 (AID 1224824; call rule not given here;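 also: cells exposed to compounds for 48 h before reading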); conditions: Gen2.2 BPDCN cells; at 45.8 µM (top of the series) unless noted
Procedure, shortened: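 Readout is ATP luminescence from Gen2.2 cells after two days of drug exposure in serum-containing medium at 37 °C. Values express percent activity, with vehicle defining full signal and 9.2 uM bortezomib defining zero.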

[9] = High-throughput drug toxicity screening in the BPDCN cell line Cal-1 (AID 1224825; call rule not given here); conditions: Cal-1 BPDCN cell viability, qHTS; at 45.8 µM (top of the series) unless noted
Procedure, shortened: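 500 Cal-1 cells/well, RPMI + glutamine + 10% FBS (phenol red-free); cpd added by pin tool; 48 h, 37C, 5% CO2; CTG 15 min RT, lumi read. Normalised: DMSO 100%, bortezomib 9.2 uM 0%.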

[10] = qHTS assay for measurement of the activity of small molecule inhibitors on Zika virus induced Caspase-3 activity in human iPSC derived neural progenitor cells (hNPCs) (AID 1224857); conditions: hNPCs ZIKV-induced caspase-3/7, Caspase-Glo luminescence, 6 h; series mostly up to 45.7 µM; also: nearly all actives have a fitted effect of over 65% in size; also: potency is read from the fitted curve at half-maximal effect
Procedure, shortened: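 Zika virus (2 FFU/cell) infection of human iPSC-derived NPCs, 6 h, following 1 h compound preincubation. Read-out: Caspase-Glo 3/7 luminescence.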

[11] = qHTS assay for measurement of the activity of small molecule inhibitors on Zika virus induced Caspase-3 activity in human astrocytoma cells (AID 1224859); conditions: SNB-19 ZIKV-induced caspase-3/7, luminescence, 6 h; series mostly up to 45.7 µM; also: potency is read from the fitted curve at half-maximal effect
Procedure, shortened: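 Caspase activation in ZIKV-infected SNB-19 cells (2 FFU/cell, 6 h) measured by Caspase-Glo 3/7 luminescence after 30 min RT; compound pre-incubated 1 h; normalised to uninfected and infected controls.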

[12] = qHTS Screen of the MIPE 4.0 Collection Against Ewings Sarcoma (RDES) (AID 1259252); conditions: RD-ES Ewing sarcoma viability, CellTiter-Glo, 48 h; series mostly up to 45.8 µM; also: nearly all actives have a fitted effect of over 35% in size; also: potency is read from the fitted curve at half-maximal effect
Procedure, shortened: (§2)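 CellTiter-Glo luminescence after 48 h compound exposure (titration) gave viability; percent activity used DMSO-treated cells as no inhibition and medium-only wells as full inhibition. Cells grown in RPMI/5% FBS, dosed 4 h post-seeding.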

[13] = qHTS Screen of the MIPE 4.0 Collection Against Ewings Sarcoma (TC71) (AID 1259253); conditions: TC71 Ewing sarcoma viability, CellTiter-Glo, 48 h; series mostly up to 45.8 µM; also: nearly all actives have a fitted effect of over 40% in size; also: potency is read from the fitted curve at half-maximal effect
Procedure, shortened: as §2

[14] = qHTS Screen of the MIPE 4.0 Collection Against Ewings Sarcoma (EW8) (AID 1259255); conditions: EW8 Ewing sarcoma viability, CellTiter-Glo, 48 h; series mostly up to 45.8 µM; also: nearly all actives have a fitted effect of over 35% in size; also: potency is read from the fitted curve at half-maximal effect;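 as to viability: 100% = DMSO-treated cells and 0% = medium-only wells without cells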
Procedure, shortened: as §2

[15] = qHTS Screen of the MIPE 4.0 Collection Against Ewings Sarcoma (TC32) (AID 1259256); conditions: TC32 Ewing sarcoma viability, CellTiter-Glo, 48 h; series mostly up to 45.8 µM; also: nearly all actives have a fitted effect of over 45% in size; also: potency is read from the fitted curve at half-maximal effect
Procedure, shortened: as §2

[16] = target: T1, Hexokinase-4 (Homo sapiens) + Glucokinase regulatory protein (Homo sapiens) (UniProt P35557+Q14397); assay: qHTS assay for inhibitors of recombinant human GCK-GKRP interaction: Diaphorase-coupled assay (AID 743205); conditions: G6PDH/diaphorase resorufin fluorescence; series mostly up to 57.5 µM
T1 sequence (P35557 whole entry, looked up): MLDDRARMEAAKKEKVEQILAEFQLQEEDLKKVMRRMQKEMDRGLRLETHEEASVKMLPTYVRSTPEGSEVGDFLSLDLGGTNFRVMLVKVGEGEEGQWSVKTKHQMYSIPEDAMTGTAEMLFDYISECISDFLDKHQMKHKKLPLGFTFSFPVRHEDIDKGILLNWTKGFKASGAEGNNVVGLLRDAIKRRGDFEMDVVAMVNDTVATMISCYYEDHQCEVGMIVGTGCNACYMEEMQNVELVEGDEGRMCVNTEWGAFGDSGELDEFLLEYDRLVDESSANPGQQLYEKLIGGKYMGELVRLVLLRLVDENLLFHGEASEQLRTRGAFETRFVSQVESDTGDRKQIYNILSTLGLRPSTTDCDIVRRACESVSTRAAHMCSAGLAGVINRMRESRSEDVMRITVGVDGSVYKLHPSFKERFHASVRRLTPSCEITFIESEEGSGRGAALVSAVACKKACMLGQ
T1 sequence (Q14397 whole entry, looked up): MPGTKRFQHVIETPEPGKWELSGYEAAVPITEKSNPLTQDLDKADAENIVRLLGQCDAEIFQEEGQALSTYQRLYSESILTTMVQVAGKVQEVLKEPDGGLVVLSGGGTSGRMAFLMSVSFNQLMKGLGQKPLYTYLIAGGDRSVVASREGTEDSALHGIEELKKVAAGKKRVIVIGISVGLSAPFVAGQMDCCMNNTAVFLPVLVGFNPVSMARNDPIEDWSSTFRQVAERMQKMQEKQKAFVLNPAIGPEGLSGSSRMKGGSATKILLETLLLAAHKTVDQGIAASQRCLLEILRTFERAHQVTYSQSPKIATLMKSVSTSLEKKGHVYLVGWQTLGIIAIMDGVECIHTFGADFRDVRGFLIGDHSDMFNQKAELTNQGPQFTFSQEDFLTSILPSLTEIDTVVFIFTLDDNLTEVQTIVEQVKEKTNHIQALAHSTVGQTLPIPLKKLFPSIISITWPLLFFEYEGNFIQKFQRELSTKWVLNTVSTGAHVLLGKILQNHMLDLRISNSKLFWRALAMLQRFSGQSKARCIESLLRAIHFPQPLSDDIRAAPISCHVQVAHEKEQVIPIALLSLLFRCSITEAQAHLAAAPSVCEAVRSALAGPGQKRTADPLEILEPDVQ
Procedure, shortened: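 Signal derives from resorufin generated by diaphorase, linked to GCK turnover of glucose (5 mM) and ATP (0.4 mM). Enzyme complex was added after a 20-minute compound preincubation and monitored for 30 minutes.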

[17] = target: T1, Hexokinase-4 (Homo sapiens) + Glucokinase regulatory protein (Homo sapiens); assay: qHTS assay for inhibitors of recombinant human GCK-GKRP interaction: ADP-Glo assay (AID 743206); conditions: ADP-Glo luminescence, 60 min, 0% = vehicle-only wells with enzyme present; series mostly up to 76.9 µM;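 also: plate controls were DMSO plus enzyme for no effect and no enzyme for full effect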
Procedure, shortened: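 GST-GCK and FLAG-GKRP (15 nM each in the dispensed mix, with 2 uM S6P) react with 0.4 mM ATP and 5 mM glucose (final) in Hepes pH 7.6 for 60 min at room temperature. ADP is measured by ADP-Glo luminescence.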

[18] = target: T1, Hexokinase-4 (Homo sapiens) + Glucokinase regulatory protein (Homo sapiens); assay: qHTS assay for inhibitors of recombinant human GCK-GKRP interaction: HTRF assay (AID 743207); conditions: recombinant GCK-GKRP HTRF binding, 60 min, with sorbitol-6-phosphate; series mostly up to 57.5 µM;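 also: 0% = DMSO with GCK present and -100% = DMSO wells lacking GCK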
Procedure, shortened: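 Titration screening format: recombinant GST-GCK and FLAG-GKRP at 5 nM, S6P at 2 uM, labelled anti-tag antibodies, 60 min at RT, dual-wavelength HTRF readout.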

SMILES | remaining parasite growth % (stronger effect = lower value) [1] [%] | activity, percent of control [2] [%] | remaining proliferation (% of control), lower = more inhibition [3] [%] | parasite growth, % of DMSO control [4] [%] | parasite growth remaining, % of DMSO control (lower = more inhibition) [5] [%] | parasite growth, % of control (lower = inhibition) [6] [%] | growth, % of control [7] [%] | cell viability, % of control (lower = more cytotoxic) [8] | viability (% of control) [9] | Potency [10] | Potency [11] | Potency [12] | Potency [13] | Potency [14] | Potency [15] | outcome [16] | outcome [17] | outcome [18]
c1ccc2c(Oc3nc(Nc4ccc(N5CCOCC5)cc4)c4ncn(C5CCCCC5)c4n3)cccc2c1 | -0.456 | 1.45 | -1.02 | 6.5 | 8.01 | 33.7 | 9.45 | 187% | 100% | inactive | inactive | inactive | inactive | inactive | inactive | – | – | –
CN[C@H](CC(C)C)C(=O)N[C@H]1C(=O)N[C@@H](CC(N)=O)C(=O)N[C@@H]2C(=O)N[C@H]3C(=O)N[C@H](C(=O)N[C@H](C(=O)O)c4cc(O)cc(O)c4-c4cc3ccc4O)[C@H](O)c3ccc(c(Cl)c3)Oc3cc2cc(c3O[C@@H]2O[C@H](CO)[C@@H](O)[C@H](O)[C@@H]2O[C@H]2C[C@](C)(N)[C@H](O)[C@H](C)O2)Oc2ccc(cc2Cl)[C@H]1O | – | – | – | 387 | – | – | – | 160% | 93.1% | inactive | inactive | inactive | inactive | inactive | inactive | inactive | inactive | inactive
O=c1[nH]c(=O)n([C@H]2C[C@@H](O)[C@@H](CO)O2)cc1C=CBr | – | – | – | – | – | – | – | 164% | 115% | inactive | inactive | inactive | inactive | inactive | inactive | inactive | inactive | inactive
NC1=N[C@H]2[C@H](CS[C@H]2CCCCC(=O)O)N1 | – | – | – | – | – | – | – | 175% [at 23.2 µM] | 126% [at 23.2 µM] | inactive | inactive | inactive | inactive | inactive | inactive | – | – | –
Cc1c2oc3c(C)ccc(C(=O)NC4C(=O)NC(C(C)C)C(=O)N5CCCC5C(=O)N(C)CC(=O)N(C)C(C(C)C)C(=O)OC4C)c3nc-2c(C(=O)NC2C(=O)NC(C(C)C)C(=O)N3CCCC3C(=O)N(C)CC(=O)N(C)C(C(C)C)C(=O)OC2C)c(N)c1=O (centres undefined) (I: TVP[Sar][NMeV] / II: TVP[Sar][NMeV]; ester I:1-I:C, II:1-II:C; linker I:N-II:N via Actinocin(9to1); configuration not given here) | -4 | -2.06 | -1.93 | 3.86 | 3.9 | 15.2 | 2.3 | 2.59% | 1.96% | inactive | inactive | inactive | inactive | inactive | inactive | – | – | –
CN(C)c1ccc2cc(C(=O)N[C@@H](CCCN=C(N)CCl)C(=O)NCc3ccccc3)ccc2c1 | 6.68 | 11.8 | -0.673 | 5.85 | – | 9.19 | – | 1.99% | 2.66% | 20.9 µM (active) | inactive | 0.833 µM (active) | 11.8 µM (active) | 9.35 µM (active) | 7.43 µM (active) | – | – | –
COC(=O)C1C2CC3c4[nH]c5cc(OC)ccc5c4CCN3CC2CC(OC(=O)c2cc(OC)c(OC)c(OC)c2)C1OC (centres undefined) | 1.2 | 9.89 | 2.79 | 10.2 | 39.3 | 20 | – | 120% | 78.7% | inactive | inactive | 2.64 µM (active) | 2.64 µM (active) | 2.96 µM (active) | 2.35 µM (active) | – | – | –
CCC(C)CCCCC(=O)N[C@@H](CCN)C(=O)NC(C(=O)N[C@H](CCN)C(=O)N[C@@H]1CCNC(=O)C([C@@H](C)O)NC(=O)[C@@H](CCN)NC(=O)[C@@H](CCN)NC(=O)[C@@H](CC(C)C)NC(=O)[C@H](Cc2ccccc2)NC(=O)[C@H](CCN)NC1=O)[C@@H](C)O (stereo partly drawn) ({Octanoyl(6-Me)}-[Dab][ξThr(3R)][dDab][dDab][Dab]F[dL][dDab][dDab][ξThr(3R)]; lactam 4-C) | – | – | – | 407 | 124 | 83.7 | – | 172% | 116% | inactive | inactive | inactive | inactive | inactive | inactive | – | – | –
Cn1c(Nc2ccc(C(F)(F)F)cc2)nc2cc(Oc3ccnc(-c4ncc(C(F)(F)F)[nH]4)c3)ccc21 | -1.53 | 0.692 | -0.79 | 7.02 | 10.9 | 19.4 | 8.58 | 9.63% | 13.2% | inactive | inactive | 14.8 µM (active) | 7.43 µM (active) | 5.26 µM (active) | 2.09 µM (active) | – | – | –
O=c1ccn([C@@H]2O[C@H](CO)[C@H](O)[C@@H]2F)c(=O)[nH]1 | – | – | – | 187 | 100 | 107 | – | 191% | 119% | inactive | inactive | 3.72 µM (active) | 3.32 µM (active) | 26.4 µM (active) | 18.7 µM (active) | – | – | –
C[N+]1(C)[C@@H]2C[C@@H](OC(=O)C(O)(c3cccs3)c3cccs3)C[C@H]1[C@@H]1O[C@@H]12 | – | – | – | – | – | – | – | 87.6% | 97.5% | inactive | inactive | inactive | inactive | inactive | inactive | – | – | –
Cc1[nH]c(C=C2C(=O)Nc3ccccc32)c(C)c1CCC(=O)O | – | – | – | 7.83 | 176 | 138 | – | 12.9% | 5.24% | 16.6 µM (active) | 11.8 µM (active) | 0.209 µM (active) | 0.296 µM (active) | 0.235 µM (active) | 0.235 µM (active) | – | – | –
